Reference: PubChem BioAssay AID624330 (Southern Research Specialized Biocontainment Screening …, 2012)
Among all 340,000 compounds or so, about 2,100 (0.62%) were called active.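 How the source made its calls: active means first-screen hits whose inhibition reached a set limit at any dose in the follow-up dose series; inconclusive means inhibition above the set first-screen limit but never retested; inactive means the rest.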 The list is a sample of the results. Results with a measured potency or affinity are listed apart.

Each compound was assayed against Rac GTPase-activating protein 1 (Homo sapiens) (UniProt Q9H0H5) (assay: blockers of MgcRacGAP-driven Rac1 GTP hydrolysis – biochemical, ADP Hunter fluorescence, primary and confirmatory, confirmation (AID 624330;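 further: fluorescence reports GDP produced by GAP-driven GTP hydrolysis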)). Conditions: MgcRacGAP-stimulated Rac1 GTP hydrolysis, at 30 µM, stronger effect = higher value, GST-tagged Rac1 F28L mutant substrate.
Sequence of Rac GTPase-activating protein 1 (Homo sapiens) (Q9H0H5 whole entry, looked up): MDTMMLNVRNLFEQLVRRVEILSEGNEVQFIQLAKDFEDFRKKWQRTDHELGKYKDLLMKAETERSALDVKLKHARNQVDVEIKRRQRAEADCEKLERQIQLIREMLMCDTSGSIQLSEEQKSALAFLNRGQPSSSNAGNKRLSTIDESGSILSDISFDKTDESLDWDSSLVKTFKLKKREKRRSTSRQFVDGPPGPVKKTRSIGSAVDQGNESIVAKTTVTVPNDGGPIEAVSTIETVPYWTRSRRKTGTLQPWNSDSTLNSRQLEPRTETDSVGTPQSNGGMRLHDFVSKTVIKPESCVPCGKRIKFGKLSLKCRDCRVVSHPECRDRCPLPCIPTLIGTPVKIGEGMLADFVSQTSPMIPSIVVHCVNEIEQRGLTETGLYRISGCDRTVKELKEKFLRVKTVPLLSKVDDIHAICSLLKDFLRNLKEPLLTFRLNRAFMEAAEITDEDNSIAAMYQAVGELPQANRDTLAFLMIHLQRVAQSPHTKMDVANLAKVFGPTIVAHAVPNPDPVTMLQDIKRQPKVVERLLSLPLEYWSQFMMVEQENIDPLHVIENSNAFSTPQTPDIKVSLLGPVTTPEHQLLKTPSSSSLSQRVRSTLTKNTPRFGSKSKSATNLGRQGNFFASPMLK

inhibition, inactive:
Cc1ccc(NC(=O)c2cnccn2)cc1S(=O)(=O)N1CCCCCC1 6.35%
COc1ccc(-c2nc(NC3=NCCCCC3)sc2C)cc1 6.19%
CCCNC(=O)c1onc(CSc2ccc(Cl)cc2)c1C(=O)NCC1CC1 7.59%
COC(=O)c1ccc(NC(=O)c2cn(-c3ccccc3)nc2-c2ccncc2)cc1 -0.99%
CN(C)c1ccc2c3c(ccc(N(C)C)c13)COC2 -1.08%
CN=Cc1nc(-c2ccccc2)oc1O 10.2%
CC(C)(C)N=Cc1cc(-c2ccccc2)sc1O 7.65%
CCCn1c(N2CCN(C(=O)N3CCCCC3)CC2)nc2ccccc21 -9.24%
C#CCOCCOCCOCCNc1nc(N2CCOCC2)nc(N2CCN(C(=O)[C@H](CCCCN)n3cc(CN)nn3)CC2)n1 20.9%
C#CCOCCOCCOCCNc1nc(N2CCN(C(=O)CCCCCCCCCCNC(=O)[C@@H](CCSC)n3cc(CCO)nn3)CC2)nc(N2CCN(C(=O)CCCCCCCCCCNC(=O)[C@H](CCC(=O)O)n3cc(CCCCCN)nn3)CC2)n1 8.01%
C#CCOCCOCCOCCNc1nc(N2CCN(C(=O)[C@H](CCC(=O)O)n3cc(CN)nn3)CC2)nc(N2CCN(C(=O)[C@H](CCCCN)n3cc([C@@H](N)CC(N)=O)nn3)CC2)n1 8.54%
C#CCOCCOCCOCCNc1nc(N2CCN(C(=O)[C@H](CCCCN)n3cc(CN)nn3)CC2)nc(N2CCN(C(=O)[C@H](CCC(=O)O)n3cc(CN)nn3)CC2)n1 10.3%
C#CCOCCOCCOCCNc1nc(N2CCN(C(=O)CCCCCCCCCCNC(=O)[C@@H](CCSC)n3cc(CCO)nn3)CC2)nc(N2CCN(C(=O)CCCCCCCCCCNC(=O)[C@H](CCSC)n3cc(CCO)nn3)CC2)n1 -2.72%
C#CCOCCOCCOCCNc1nc(N2CCN(C(=O)C([C@@H](C)O)n3cc([C@@H](N)CCCCN)nn3)CC2)nc(N2CCN(C(=O)C([C@@H](C)O)n3cc([C@@H](N)CCCCN)nn3)CC2)n1 (some centres undefined) 27.4%
C#CCOCCOCCOCCNc1nc(N2CCN(C(=O)[C@H](CCC(=O)O)n3cc([C@@H](N)CCCCN)nn3)CC2)nc(N2CCN(C(=O)[C@H](CCC(=O)O)n3cc([C@@H](N)CCCCN)nn3)CC2)n1 3.63%
C#CCOCCOCCOCCNc1nc(N2CCN(C(=O)C([C@@H](C)O)n3cc([C@@H](N)CCCCN)nn3)CC2)nc(N2CCN(C(=O)[C@H](CCCCN)n3cc([C@@H](N)CC(N)=O)nn3)CC2)n1 (some centres undefined) 30.2%
COc1ccc(S(=O)(=O)N2CCN(c3ncccn3)CC2)cc1 -2.15%
COc1ccc(NC(=O)c2ccc(N3CCCC3=O)cc2)cc1Cl -8.17%
Cc1ccc(SCC(=O)Nc2ccc(N3CCOCC3)cc2)cc1 9.38%
Cc1ccc(Cn2ccc(NC(=O)c3noc4c3CCCC4)n2)cc1 -0.93%
Cc1cc(C(F)(F)F)nn1Cc1n[nH]c(=S)n1Cc1ccccc1 8.02%
CCC(O)CNC(=O)NC(=C(Cl)Cl)c1ccc(C)c(F)c1 (centres undefined) -0.09%
O=C(N/N=C\c1cccc(Cl)c1)c1n[nH]c2c1CCCC2 2.96%
CCOC(=O)CNC(=O)C(=O)c1c(O)[nH]c2ccccc12 15.3%
Cc1ccc2c(COC(=O)C34CC5CC(CC(C5)C3)C4)cc(=O)oc2c1 0.94%
Cc1ccc(NCC(=O)c2ccccc2)cc1Cl 3.37%
COc1cc(NC(=O)NS(=O)(=O)c2ccc(C)cc2)cc(OC)c1 4.34%
Cc1ccc(S(=O)(=O)NC(=O)Nc2ccc(F)c(F)c2)cc1 8.4%
COc1ccc(N2CCN(CC(=O)c3c[nH]c4ccccc34)CC2)cc1 -4.34%
CNC(=O)CSc1nc2sccc2c(=O)n1-c1ccccc1 4.24%
COc1ccc(NC(=O)CSc2nc(N)c(C(=O)Nc3ccc(N(C)C)cc3)s2)cc1 16.4%
CCN(CC)C(=O)CSc1nc(N)c(C(=O)Nc2ccc(OC)cc2)s1 14%
Cc1nnc(SCC(=O)Nc2nccs2)s1 1.9%
CN(C)c1ccc(NC(=O)c2sc(SCC(=O)Nc3ccc(Br)cc3)nc2N)cc1 10.8%
Cc1cc(C)cc(OCC(=O)OCC(=O)NC2CC2)c1 -3.46%
CC(C)C(O)(C#CCN1CCCCC1)c1ccccc1 (centres undefined) -1.57%
Cc1ccc(NC(=O)CSCC(=O)Nc2nnc(C3CC3)s2)cc1 7.27%
CCOC(=O)c1c(C)n(-c2ccc(C)cc2)c2ccc(OCC(O)CNCCCO)cc12 (centres undefined) 14.9%
CCOC(=O)c1c(C)n(-c2ccc(C)cc2)c2ccc(OCC(O)CN3CCN(C)CC3)cc12 (centres undefined) 5.99%
O=C(COC(=O)c1cc(=O)[nH]c(=O)[nH]1)NCc1ccccc1 3.71%
O=C(Nc1nnc(-c2ccncc2)s1)C1CCCO1 (centres undefined) 2.37%
CC(C)CN(C(=O)COC(=O)c1cc(=O)[nH]c2ccccc12)c1c(N)n(Cc2ccccc2)c(=O)[nH]c1=O 4.11%
COc1ccc(CNCC(O)COc2ccc(C(C)(C)c3ccccc3)cc2)cc1 (centres undefined) 26.6%
CCOc1ccc(OCC(O)CNC2CCN(Cc3ccccc3)CC2)cc1 (centres undefined) 7.46%
OC(CNCCc1ccccc1)COc1ccc(OCC(O)CNCCc2ccccc2)cc1 (centres undefined) 8.04%
CC(C)(c1ccccc1)c1ccc(OCC(O)CN2CCCC2)cc1 (centres undefined) 9.77%
CCCCCC(=O)C(=O)c1ccc(O)cc1O -2.38%
O=C(NNC(=O)c1cccnc1)NC1CCCCC1 7.92%
CSc1cccc(NS(=O)(=O)c2cc(Br)cnc2N)c1 -1.74%
O=C(Nc1ccc(N2CCCCCC2)cc1)c1ccccc1Cl 20.3%
O=C(Nc1ccc(N2CCCCC2)cc1)c1ccc(F)cc1 4.29%
CC(=O)N1CCN(c2ccc(NC(=O)c3ccccc3C)cc2)CC1 9.24%
O=C(Nc1ccc(N2CCCCC2)cc1)c1ccccc1 36.6%
CC(c1ccncn1)N(C)C(=O)c1ccc2oc(Cc3ccccc3)nc2c1 (centres undefined) 6.98%
CC1CCCCC1NC(=O)CN(C)S(=O)(=O)c1cccc2nsnc12 (centres undefined) 9.08%
COc1ccc(/C=N/NC(=O)C(=O)N2CCCCCC2)cc1O 11.9%
COc1ccc(/C=N/NC(=O)C(=O)N2CCCC2)cc1OC 7.5%
CCOc1ccc(/C=N/NC(=O)CN2CCCCC2)cc1OCC 10.1%
CCCOc1ccc(/C=N/NC(=O)CN2CCCCC2)cc1OCC 0.56%
COc1ccc(/C=N/NC(=S)NCC2CCCO2)cc1 (centres undefined) 5.53%
COc1cc(/C=N/NC(=S)NCC2CCCO2)cc(OC)c1OC (centres undefined) 7.93%
S=C(NCc1ccco1)N/N=C/c1ccc(Cl)cc1 17.1%
S=C(NCc1ccco1)N/N=C/c1ccncc1 2.98%
Cc1ccc(C2CN(CCC(N)=O)C(=O)CO2)cc1 (centres undefined) 3.49%
CC1CCCCC1NC(=O)CCCCCn1c(=S)[nH]c2ccsc2c1=O (centres undefined) 6.67%
CC1=C([N+](=O)[O-])C(c2ccccc2C(F)(F)F)NC(=O)N1C (centres undefined) 2.05%
COc1ccc2c(C)cc(SCC(=O)NC3CCCCC3)nc2c1 3.25%
O=C(CN1C(=O)COc2ccccc21)N1CCc2ccccc2C1 2.34%
O=C(NCCc1csc(-c2ccccc2)n1)c1ccc(Br)o1 9.81%
O=C(COC(=O)c1ccc(F)c(S(=O)(=O)N2CCOCC2)c1)NCc1ccc(Cl)cc1 -1.94%
N#CCCn1cc(C(=O)Nc2ccc([N+](=O)[O-])cc2)c(-c2cccs2)n1 4.36%
C[C@@H]1CN([C@H](C)CO)C(=O)c2cc(Br)cnc2O[C@@H]1CN(C)C(=O)c1ccccc1 14.7%
Cn1c(=O)cc(OCCCC(=O)NCCCN2CCN(Cc3ccccc3)CC2)c2ccccc21 2.96%
O=C(N/N=C/c1cccc(O)c1)C(=O)N1CCCCCC1 0.3%
COc1cc(/C=N/NC(=O)C(=O)NCC2CCCO2)cc(Cl)c1O (centres undefined) 21.6%
C=CCOc1ccc(/C=N/NC(=O)C(=O)N2CCCCCC2)cc1OC 2.52%
O=C(NCC1CCCO1)C(=O)N/N=C/c1ccc(O)c(Cl)c1 (centres undefined) 26.7%
CCN(Cc1nc(-c2ccc(C)cc2)no1)C(=O)c1ccco1 2.23%
Cc1nnc(NC(=O)CSc2ccccc2N)s1 6.42%
CCOc1cccc2cc(C(=O)N3CCOCC3)c(=O)oc12 5.1%
O=C(Cn1cccc1C(=O)c1ccccc1)NCc1cccnc1 14.8%
O=C(CSc1nc2ccccc2[nH]1)Nc1c(F)c(F)c(F)c(F)c1F 1.98%
COc1ccccc1S(=O)(=O)Cc1ccc(C(=O)NC2CCCCC2)o1 5.84%
COc1cc(CN2CCC(C(=O)N3CCCC(C)C3)CC2)cc(OC)c1O (centres undefined) 26.8%
COc1ccc(CN2CCC(C(=O)N3CCCC(C)C3)CC2)cc1OC (centres undefined) 12.3%
COc1cc(CN2CCC(C(=O)NC3CCCC3)CC2)cc(OC)c1O 23.1%
CCOC(=O)C1CCN(Cc2ccc(O)c(OC)c2)CC1 27.4%
CCOc1cc(CN2CCC(N3CCC(C(=O)NC4CC4)CC3)CC2)ccc1O 17.9%
COc1cc(CN2CCCCCC2)cc(Br)c1O 15.4%
